# Results from PubChem BioAssay (NCATS).
# Results filed as inconclusive are left out. A number with no mark means an inactive call. Calls come from the whole dose curve; as a rule, active = well fitted inhibition curve with a large enough effect; inconclusive = small, poorly fitted or top-dose-only effect, or effect the other way; inactive = flat fitted curve, though single readings scatter.
# Biological target: Ubiquitin carboxyl-terminal hydrolase 2 (Homo sapiens) (UniProt O75604)
# Assay: qHTS Validation Assay for Inhibitors of Ubiquitin-specific Protease USP2a Using CHOP2 as the Reporter (AID 463106)
# Conditions: USP2a cleavage of CHOP2 reporter, enzymatic; series mostly up to 38.3 µM; activity, negative = inhibition: at the top concentration
# Source text: NIH Molecular Libraries Screening Centers Network [MLSCN]
# NIH Chemical Genomics Center [NCGC]
# PI Name: Nicholson, Ben. Progenra Inc, Malvern, PA
# Homeostasis of cellular proteins is maintained through a combination of synthesis and degradation. The pathway that accounts for the majority of protein degradation is the ubiquitin-proteasomal pathway. Ubiquitin (Ub) is highly conserved in all cells and the generation of a multi-Ub chain typically targets proteins for degradation by the proteasome. However, ubiquitination is highly reversible and dynamic. Deubiquitination, the reverse process, is catalyzed through the action of enzymes referred to as isopeptidases or deubiquitinating enzymes (DUBs). This group of enzymes is collectively responsible for maintaining adequate pools of free ubiquitin and regulating the ubiquitination status of cellular proteins. The class of DUBs referred to as the ubiquitin-specific proteases (USP) family functions endoproteolytically to cleave Ub chains from a wide range of protein substrates. USP2a deubiquitinates fatty acid synthase (FASN) which has recently been identified as an emerging oncology target. To identify inhibitors of USP2a a cell-free assay was employed.
# The reporter enzyme chosen is an enterokinase called CHOP2, which is activated when the Ub is cleaved by USP2. The free and now activated reporter can subsequently act on its reporter substrate. […] The assay was developed by Progenra, Inc. and has been licensed for sale by LifeSensors, Inc. as Ub-CHOP2-Reporter-Kit (#PR1101).
# NCGC Assay Protocol Summary:
# The assay buffer, prepared fresh at the day of the assay, contains 20mM Tris-HCl pH 8.0, 2mM CaCl2, 2mM beta-Mercaptoethanol, 0.05% CHAPS. 3ul of 20nM (10nM final) USP2 core, which is stored on ice, is dispensed into a medium-binding black solid Kalypsys 1,536 well plate using the Kalypsys dispenser. The assay plate is then pinned with 23nL compound with the Kalypsys pintool in columns 5-48. The controls are pinned as follows: column 1 two-fold dilutions of 2M NEM in duplicate; column 2 2M NEM (final concentration 38.2mM); column 3&4 DMSO. The assay plate is incubated at RT for 30min. Subsequently, 1.5uL of 100nM (25nM final) Ub-CHOP2 and 1.5uL of 100nM (25nM final) Reporter Substrate (both stored on ice and protected from light) were dispensed into the plate using the Kalypsys dispenser. Plates were read after 60min RT incubation on a ViewLux (Perkin Elmer) plate reader using the following wavelengths Ex 485nm /Em 531nm.
# Data were normalized to the to AC100 inhibition (NEM). Concentration-response curves were fitted to the normalized data and the concentration-response curves were then classified based on curve quality (r2), response magnitude and degree of measured activity. The time zero reading was used to flag fluorescence artifacts.
# Keywords: ubiquitination, deubiquitination, proteases, profluorescent, MLSMR, MLPCN, NIH Roadmap, qHTS, NCGC
# Sequence of Ubiquitin carboxyl-terminal hydrolase 2 (Homo sapiens) (O75604 whole entry, looked up): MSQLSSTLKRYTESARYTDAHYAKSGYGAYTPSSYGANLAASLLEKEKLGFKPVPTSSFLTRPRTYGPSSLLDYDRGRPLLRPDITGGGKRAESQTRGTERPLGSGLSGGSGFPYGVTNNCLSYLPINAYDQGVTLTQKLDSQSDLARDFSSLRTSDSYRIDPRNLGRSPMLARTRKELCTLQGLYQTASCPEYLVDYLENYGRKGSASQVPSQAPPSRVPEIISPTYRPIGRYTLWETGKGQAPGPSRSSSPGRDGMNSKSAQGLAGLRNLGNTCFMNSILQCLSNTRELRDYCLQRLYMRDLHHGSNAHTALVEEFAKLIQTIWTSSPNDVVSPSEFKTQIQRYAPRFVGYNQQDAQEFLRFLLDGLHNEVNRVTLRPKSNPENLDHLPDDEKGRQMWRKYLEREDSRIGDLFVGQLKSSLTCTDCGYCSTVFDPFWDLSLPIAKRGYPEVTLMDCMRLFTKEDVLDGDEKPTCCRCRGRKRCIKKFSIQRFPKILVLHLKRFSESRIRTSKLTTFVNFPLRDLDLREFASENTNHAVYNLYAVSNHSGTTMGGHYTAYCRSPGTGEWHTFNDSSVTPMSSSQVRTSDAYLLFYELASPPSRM
row,SMILES,"activity, negative = inhibition"
1,CN(C)c1cc2c(Nc3ccc4c(cnn4Cc4ccccc4)c3)ncnc2cn1,-7.94%
2,COc1ccccc1N1CCN(CCN2C(=O)CC3(CCCC3)CC2=O)CC1,-0.479%
3,Cn1cnc2c(NCc3ccccc3)nc(NCCO)nc21,4.41%
4,COc1cccc2c1[C@@H]1CN(CCCCn3c(=O)[nH]c4c(sc5ncc(-c6ccccc6)nc54)c3=O)C[C@@H]1CO2,3.91%
5,O=C1NC(=O)/C(=C/c2ccc3c(c2)OC(F)(F)O3)S1,2.48%
6,Brc1ccc([C@H]2CN3CCSC3=N2)cc1,-0.282%
7,CCN(CC)CCNC(=O)c1ccc(NS(C)(=O)=O)cc1,0.431%
8,C[N+](C)(C)CCO,3.65%
9,N[C@@H](Cn1ccc(=O)c(O)c1)C(=O)O,-0.115%
10,NC(N)=NCCCCN=C(N)N,0.823%
11,CC(C)N(CCC(=O)c1ccc2ccccc2c1)Cc1ccccc1,0.164%
12,O=C1NC(c2cccc([N+](=O)[O-])c2)=CCN1c1ccccc1O,0.886%
13,Clc1ccc2c(c1)N=C(N1CCNCC1)c1ccccc1N2,-0.847%
14,Nc1ncnc2n[nH]c(Nc3ccc(F)cc3)c12,0.0577%
15,O=[N+]([O-])c1ccc(-c2nc(-c3ccc(F)cc3)c(-c3ccncc3)[nH]2)cc1,-8.48%
16,COC(=O)C1=CO[C@@H](O)[C@@H]2C(CO)=CC[C@H]12,4.16%
17,Cc1nn(-c2ccccc2)c(C)c1/C=N/N1CCN(Cc2ccccc2)CC1,0.859%
